Data on eight compounds can be found in PubChem BioAssay (NCI).

Several values for one entry are separate records, joined by “and”; a condition that tells them apart may be missing. Equal entries are not always repeated. About 79,000 compounds went through this panel and 15% of them were active in at least one assay; those are over-represented in the sample as a whole. The source holds several records for some structures; these can differ, active in one and inactive in another. Activity calls are given as the source filed them. Cut-off read from the data, not from the text of the source: active = growth inhibition above about 70%; inactive = the rest.

A short description of assay [1]: NCI Yeast Anticancer Drug Screen. Data for the rad50 strain (AID 155).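 Note: 0% = growth of vehicle-only cultures of the same strain.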 The conditions noted are these: S. cerevisiae rad50 strain growth inhibition, stronger effect = higher value. The method, boiled down: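 Growth of the mutant yeast was measured after compound exposure and referenced to vehicle-treated cultures.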
Assay [2] in a line: NCI Yeast Anticancer Drug Screen. Data for the mec2-1 strain (AID 157). The conditions noted are these: S. cerevisiae mec2-1 strain, stronger effect = higher value. The procedure, abridged:
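Mutant yeast (mec2-1) grown with compound; growth inhibition relative to vehicle control reported.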

A short description of assay [3]: NCI Yeast Anticancer Drug Screen. Data for the sgs1 mgt1 strain (AID 161).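 Note: 0% = growth of cultures given vehicle only.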 The conditions noted are these: S. cerevisiae sgs1 mgt1 strain, stronger effect = higher value. The procedure, abridged: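 This yeast growth screen uses a strain with defined DNA-repair lesions; compound-treated growth is compared with vehicle-treated growth.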
Assay [4] in a line: NCI Yeast Anticancer Drug Screen. Data for the cln2 rad14 strain (AID 165).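 Note: 0% = growth equal to vehicle treated cultures.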 The conditions noted are these: S. cerevisiae cln2 rad14 strain, stronger effect = higher value. The method, boiled down:
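Readout is yeast growth inhibition versus vehicle-treated controls, using a strain with cln2 and rad14 alterations exposed to compound.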

Assay [5] in a line: NCI Yeast Anticancer Drug Screen. Data for the bub3 strain (AID 167). The conditions noted are these: S. cerevisiae bub3 mutant strain, stronger effect = higher value. The procedure, abridged:
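Whole-cell yeast assay. The mutant strain was incubated with compounds, and growth inhibition was determined by comparison with vehicle-treated cells.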

Assay [6] in a line: NCI Yeast Anticancer Drug Screen. Data for the mlh1 rad18 strain (AID 175). The conditions noted are these: S. cerevisiae mlh1 rad18 strain growth inhibition, stronger effect = higher value. The method, boiled down: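 Genetically defined yeast (DNA repair-deficient) exposed to compounds; growth inhibition determined relative to vehicle.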
Setting [7] is: at 5.0 µM (retest, dose inferred, filed as 0.5).
[8] abbreviates: at 50.0 µM (retest, dose inferred, filed as 5.0).

Take `O=C1c2cccc(O)c2C(=O)c2c(O)cccc21`: the growth inhibition was 67% (inactive) in assay [1] (setting [7]); 73% (active) in assay [1] (setting [8]); 55% (inactive) and 74.8% (active) in assay [1] (at 50.0 µM); 28% (inactive) in assay [2] (setting [7]); 36% (inactive) in assay [2] (setting [8]); 38.1% (inactive) and 42.8% (inactive) in assay [2] (at 50.0 µM). Moreover, the growth inhibition is 21% (inactive) in assay [3] (setting [7]); 50% (inactive) in assay [3] (setting [8]); 41.6% (inactive) and 45.6% (inactive) in assay [3] (at 50.0 µM); 18% (inactive) in assay [4] (setting [7]); 25% (inactive) in assay [4] (setting [8]); 44.1% (inactive) and -10.8% (inactive) in assay [4] (at 50.0 µM). The growth inhibition in assay [5] (setting [7]) was 24% (inactive); in assay [5] (setting [8]), 62% (inactive); in assay [5] (at 50.0 µM) it was 42.6% (inactive) and 39.5% (inactive); in assay [6] (setting [7]), 42% (inactive); in assay [6] (setting [8]), 66% (inactive); in assay [6] (at 50.0 µM), 50.4% (inactive) and 66.1% (inactive).

Consider `O=C(CCl)Nc1ccc(C(=O)N/N=C/c2ccc(Cl)cc2)cc1`, for which the growth inhibition in assay [1] (setting [7]) is 57% (inactive); in assay [1] (setting [8]) it was 90% (active); in assay [1] (at 50.0 µM) it was -8.7% (inactive); in assay [2] (setting [7]) it was 26% (inactive); in assay [2] (setting [8]) it was 65% (inactive); in assay [2] (at 50.0 µM) it was -32.9% (inactive). Besides, the growth inhibition in assay [3] (setting [7]) is 42% (inactive); in assay [3] (setting [8]), 70% (active); in assay [3] (at 50.0 µM) it was -21.8% (inactive); in assay [4] (setting [7]) it was 23% (inactive); in assay [4] (setting [8]), 57% (inactive); in assay [4] (at 50.0 µM), 7.05% (inactive). Moreover, the growth inhibition in assay [5] (setting [7]) was 45% (inactive); in assay [5] (setting [8]), 82% (active); in assay [5] (at 50.0 µM), -14.4% (inactive); in assay [6] (setting [7]), 41% (inactive); in assay [6] (setting [8]), 80% (active); in assay [6] (at 50.0 µM), -27.7% (inactive).

As to `O/N=C/c1cc(I)c(O)c(I)c1`, the growth inhibition was 99% (active) in assay [1] (setting [7]); 98% (active) in assay [1] (setting [8]); 98.8% (active) in assay [1] (at 50.0 µM); 97% (active) in assay [2] (setting [7]); 99% (active) in assay [2] (setting [8]); 98.2% (active) in assay [2] (at 50.0 µM). In addition, the growth inhibition in assay [3] (setting [7]) was 99% (active); in assay [3] (setting [8]), 99% (active); in assay [3] (at 50.0 µM), 98.8% (active); in assay [4] (setting [7]) it was 99% (active); in assay [4] (setting [8]), 98% (active); in assay [4] (at 50.0 µM) it was 98.3% (active). The growth inhibition in assay [5] (setting [7]) was 99% (active); in assay [5] (setting [8]) it was 99% (active); in assay [5] (at 50.0 µM) it was 98.8% (active); in assay [6] (setting [7]), 98% (active); in assay [6] (setting [8]), 98% (active); in assay [6] (at 50.0 µM), 98.5% (active).

On to `Nc1cc2c(cc1[N+](=O)[O-])[nH]c1c(-c3ccccc3)nccc12`, for which the growth inhibition was 9% (inactive) in assay [1] (setting [7]); 97% (active) in assay [1] (setting [8]); 99.2% (active) in assay [1] (at 50.0 µM); -5% (inactive) in assay [2] (setting [7]); 99% (active) in assay [2] (setting [8]); 96.4% (active) in assay [2] (at 50.0 µM). The growth inhibition was 10% (inactive) in assay [3] (setting [7]); 99% (active) in assay [3] (setting [8]); 99.3% (active) in assay [3] (at 50.0 µM); 1% (inactive) in assay [4] (setting [7]); 89% (active) in assay [4] (setting [8]); 99.1% (active) in assay [4] (at 50.0 µM). For the same compound, the growth inhibition in assay [5] (setting [7]) was 28% (inactive); in assay [5] (setting [8]), 98% (active); in assay [5] (at 50.0 µM) it was 99.2% (active); in assay [6] (setting [7]), 2% (inactive); in assay [6] (setting [8]) it was 98% (active); in assay [6] (at 50.0 µM), 98.9% (active).

For `C1=C(CN2CCCCC2)COc2ccccc21`, the growth inhibition in assay [1] (setting [7]) is 9% (inactive); in assay [1] (setting [8]) it was 30% (inactive); in assay [1] (at 50.0 µM), 51.4% (inactive); in assay [2] (setting [7]), 1% (inactive); in assay [2] (setting [8]), 45% (inactive); in assay [2] (at 50.0 µM), 22.9% (inactive). Besides, the growth inhibition in assay [3] (setting [7]) was -7% (inactive); in assay [3] (setting [8]), 61% (inactive); in assay [3] (at 50.0 µM) it was 46.5% (inactive); in assay [4] (setting [7]) it was 0% (inactive); in assay [4] (setting [8]) it was 28% (inactive); in assay [4] (at 50.0 µM), 65% (inactive). Also, the growth inhibition in assay [5] (setting [7]) was 6% (inactive); in assay [5] (setting [8]), 44% (inactive); in assay [5] (at 50.0 µM) it was 59.8% (inactive); in assay [6] (setting [7]), 20% (inactive); in assay [6] (setting [8]) it was 54% (inactive); in assay [6] (at 50.0 µM) it was 76.7% (active).

With `CC(CCc1nc2ccccc2s1)(c1ccc(O)cc1)c1ccc(O)cc1`, the growth inhibition was 27% (inactive) in assay [1] (setting [7]); 99% (active) in assay [1] (setting [8]); 99.5% (active) in assay [1] (at 50.0 µM); -5% (inactive) in assay [2] (setting [7]); 100% (active) in assay [2] (setting [8]); 99.7% (active) in assay [2] (at 50.0 µM). Also, the growth inhibition was 15% (inactive) in assay [3] (setting [7]); 100% (active) in assay [3] (setting [8]); 99.3% (active) in assay [3] (at 50.0 µM); 6% (inactive) in assay [4] (setting [7]); 99% (active) in assay [4] (setting [8]); 98.3% (active) in assay [4] (at 50.0 µM). Moreover, the growth inhibition in assay [5] (setting [7]) is -12% (inactive); in assay [5] (setting [8]), 99% (active); in assay [5] (at 50.0 µM) it was 99.2% (active); in assay [6] (setting [7]), 11% (inactive); in assay [6] (setting [8]), 100% (active); in assay [6] (at 50.0 µM) it was 99.2% (active).

Take `O=C(O)/C(=C(/c1ccccc1)c1ccc(Cl)cc1)c1ccccc1`: the growth inhibition in assay [1] (setting [7]) was 35% (inactive); in assay [1] (setting [8]), 98% (active); in assay [1] (at 50.0 µM) it was 98.2% (active) and 89.3% (active); in assay [2] (setting [7]) it was 37% (inactive); in assay [2] (setting [8]) it was 100% (active); in assay [2] (at 50.0 µM), 32.6% (inactive) and -26.5% (inactive). Besides, the growth inhibition in assay [3] (setting [7]) is 46% (inactive); in assay [3] (setting [8]), 100% (active); in assay [3] (at 50.0 µM) it was 81.8% (active) and 89.8% (active); in assay [4] (setting [7]), 55% (inactive); in assay [4] (setting [8]), 99% (active); in assay [4] (at 50.0 µM), 94.2% (active) and 91.3% (active). In addition, the growth inhibition in assay [5] (setting [7]) is 43% (inactive); in assay [5] (setting [8]), 99% (active); in assay [5] (at 50.0 µM), 49.7% (inactive) and 90.3% (active); in assay [6] (setting [7]), 69% (inactive); in assay [6] (setting [8]) it was 98% (active); in assay [6] (at 50.0 µM), 97.4% (active) and 89.5% (active).

For the compound `O=C1CCC(c2ccccc2)(C2(c3ccccc3)CCC(=O)O2)O1` (centres undefined), the growth inhibition in assay [1] (setting [7]) is 1% (inactive); in assay [1] (setting [8]), 7% (inactive); in assay [1] (at 50.0 µM), 17.4% (inactive) and 59.5% (inactive); in assay [2] (setting [7]), -4% (inactive); in assay [2] (setting [8]) it was 4% (inactive); in assay [2] (at 50.0 µM), 4.8% (inactive) and 50.9% (inactive). Besides, the growth inhibition is 3% (inactive) in assay [3] (setting [7]); 57% (inactive) in assay [3] (setting [8]); 12.4% (inactive) and 70.5% (active) in assay [3] (at 50.0 µM); 4% (inactive) in assay [4] (setting [7]); 52% (inactive) in assay [4] (setting [8]); 4.35% (inactive) and 13.1% (inactive) in assay [4] (at 50.0 µM). For the same compound, the growth inhibition is 2% (inactive) in assay [5] (setting [7]); 21% (inactive) in assay [5] (setting [8]); 13.8% (inactive) and 10.7% (inactive) in assay [5] (at 50.0 µM); 4% (inactive) in assay [6] (setting [7]); 47% (inactive) in assay [6] (setting [8]); -0.2% (inactive) and 63.1% (inactive) in assay [6] (at 50.0 µM).
